Measurements reported in PMC4336329 (PLoS ONE, 2015).
The campaign covered roughly 310,000 compounds. About 14,000 (4.5%) showed an effect of 50% or more. The effect is printed as a negative number. This excerpt belongs to a sample that is enriched for strong results.

target: human ether-à-go-go-related gene (hERG) potassium channel (human, UniProt Q12809); test: primary screen, population patch clamp on CHO cells stably expressing hERG; higher = less effect of the substance
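Further: peak tail current of the secondary pulse compared with the same well before compound.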

Sequence of human ether-à-go-go-related gene (hERG) potassium channel (Q12809 whole entry, looked up): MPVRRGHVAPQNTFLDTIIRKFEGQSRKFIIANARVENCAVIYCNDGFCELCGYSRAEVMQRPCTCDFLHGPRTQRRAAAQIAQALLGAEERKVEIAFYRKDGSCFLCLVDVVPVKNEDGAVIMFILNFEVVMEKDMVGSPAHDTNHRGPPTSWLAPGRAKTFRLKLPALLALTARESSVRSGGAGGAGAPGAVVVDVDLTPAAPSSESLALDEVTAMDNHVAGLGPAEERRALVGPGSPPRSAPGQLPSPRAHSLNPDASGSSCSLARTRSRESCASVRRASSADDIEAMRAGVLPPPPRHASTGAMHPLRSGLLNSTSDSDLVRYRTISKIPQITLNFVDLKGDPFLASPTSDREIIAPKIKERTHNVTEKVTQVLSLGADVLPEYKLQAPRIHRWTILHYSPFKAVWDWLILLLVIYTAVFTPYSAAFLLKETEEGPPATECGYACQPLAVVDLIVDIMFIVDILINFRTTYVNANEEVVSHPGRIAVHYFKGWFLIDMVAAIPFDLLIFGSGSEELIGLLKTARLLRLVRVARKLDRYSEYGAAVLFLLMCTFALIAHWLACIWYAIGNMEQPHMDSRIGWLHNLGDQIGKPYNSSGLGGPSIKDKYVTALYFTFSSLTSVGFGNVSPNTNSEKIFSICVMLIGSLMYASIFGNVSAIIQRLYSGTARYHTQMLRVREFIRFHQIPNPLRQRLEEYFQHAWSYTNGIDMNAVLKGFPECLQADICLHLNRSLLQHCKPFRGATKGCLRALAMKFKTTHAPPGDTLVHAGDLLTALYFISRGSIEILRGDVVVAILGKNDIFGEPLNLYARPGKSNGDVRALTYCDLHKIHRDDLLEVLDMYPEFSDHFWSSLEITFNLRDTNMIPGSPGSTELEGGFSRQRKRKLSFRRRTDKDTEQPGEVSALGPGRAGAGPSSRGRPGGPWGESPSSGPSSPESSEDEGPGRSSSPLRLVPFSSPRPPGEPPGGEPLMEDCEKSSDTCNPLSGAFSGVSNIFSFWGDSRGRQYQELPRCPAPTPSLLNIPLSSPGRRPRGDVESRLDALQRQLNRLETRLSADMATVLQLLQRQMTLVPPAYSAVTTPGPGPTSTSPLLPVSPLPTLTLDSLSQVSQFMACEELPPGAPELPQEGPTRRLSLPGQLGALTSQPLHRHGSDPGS

Structure (SMILES) | hERG current change (%, negative = inhibition) at 10uM
COC(=O)CCC(=O)NC1CC(C)(C)Cc2c1cnn2-c1ccc(F)cc1 (centres unmarked) | 4.42%
COc1ccc(C(=O)Nc2nnc(C)s2)cc1S(=O)(=O)N1CCOCC1 | -14%
COC(=O)c1sccc1NC(=O)Nc1ccccc1F | 13.4%
O=C(O)C(=O)O.OC(COCc1ccco1)CN1CCN(c2ccccc2)CC1 (centres unmarked) | -24.8%
COc1ccc(/C=C(/NC(=O)c2ccccc2)C(=O)N/N=C/c2ccncc2)cc1 | 9.78%
C/C(=N/N1CCN(Cc2ccccc2)CC1)c1ccc(Br)cc1 | -19.9%
O=[N+]([O-])c1ccc(NC(=S)N2CCN(S(=O)(=O)c3ccccc3)CC2)cc1 | -24.6%
O=C(COC(=O)c1cnccn1)Nc1ccc(Cl)cc1C(F)(F)F | 0.684%
O=c1[nH]c2ccccc2cc1CN(c1ccccc1)S(=O)(=O)c1ccccc1 | 0.56%
CCCCN1C[C@H](C)[C@@H](CC(=O)NCc2ccccc2)C1=O | -10.5%
CC(C)C[C@@H](CO)N(Cc1ccccc1)S(=O)(=O)N(Cc1ccccc1)[C@@H](CO)CC(C)C | 7.47%
OCCC1CN(Cc2cccc(OC3CCCC3)c2)CCN1Cc1ccsc1 (centres unmarked) | -70%
CCOc1ccc(-n2cc(C(=O)N3CCN(C)CC3)c3cc(OC)c(OC)cc3c2=O)cc1 | 4.98%
Cc1c(NC(=O)C(C)OC(=O)c2cc3c4ccccc4n(C)c3s2)c(=O)n(-c2ccccc2)n1C (centres unmarked) | -68.5%
COC(=O)c1sc(NC(=O)c2cnccn2)c(C(=O)OC)c1C | 18.7%
Cl.NS(=O)(=O)c1ccc(CCNC/C=C/c2ccccc2)cc1 | -48.7%
O=C(Nc1cccc(F)c1)C1CCCCC1 | -9.22%
Cc1ccc(NC(=O)Nc2c(C)n(C)n(-c3ccccc3)c2=O)cc1C | 13.1%
O=C(c1ccc(Br)o1)N1CCN(c2ccc3nnc(-c4ccccc4)n3n2)CC1 | -79.1%
O=C(NCCc1ccccc1)C1CCC(=O)N1CCc1ccccc1 (centres unmarked) | 8.78%
COc1ccc(C2=NS(=O)(=O)N(C)C(C(=O)N3CCOCC3)=C2)cc1OC | -2.16%
COc1ccc(CCN2CCCC(CN(C)Cc3cc(Cl)c(O)c(OC)c3)C2)cc1 (centres unmarked) | -65.7%
CCOC(=O)C1=C(C)Nc2ncnn2C1/C=C/c1ccccc1 (centres unmarked) | -2.68%
O=C(c1cc(-c2ccccc2)on1)N1CCCc2ccccc21 | -18.1%
CCOc1ccccc1N1C(=O)NC(=O)/C(=C/c2ccc3c4c(cccc24)CC3)C1=O | 2.74%
CSc1ccc(C(=O)C2CCCN(Cc3cccnc3)C2)cc1 (centres unmarked) | -53%
COCCNC(=O)CSc1cc(=O)n(C)c2cc(Cl)ccc12 | 2.04%

Structure (SMILES) | hERG current change (%, negative = inhibition) at 10uM
COc1ccc(NC(=S)N2CCC(c3nc4ccc(Cl)cc4[nH]3)CC2)c(OC)c1 | -42.6%
CC(=O)c1c(COC(=O)c2cccc(C)c2)nc2ccccc2[n+]1[O-] | -1.95%
NC(=O)C1CCN(C(=O)/C(=C/c2ccco2)NC(=O)c2ccccc2)CC1 | 11.2%
COc1ccc2[nH]cc(C(=O)C(=O)N3CCCCC3)c2c1 | 5.35%
Cc1ccc(S[C@@H](CCN2CC[C@H](NC(=O)OCc3ccccc3)CCC2=O)c2ccccc2)cc1 | -26.1%
Cc1nc2ncnn2c(C)c1CCC(=O)Oc1ccccc1 | -5.02%
CCc1cc2c(CN3CCN(CCO)CC3)cc(=O)oc2cc1O | 15.6%
N/C(=N\OC(=O)C(c1ccccc1)c1ccccc1)c1ccccn1 | 8.35%
CC(C)OC(=O)CSc1nnc(-c2ccc(Cl)cc2Cl)o1 | -7.24%
COC1CCN(C(=O)c2cc(COc3ccc(-n4cncn4)cc3)on2)CC1 | -18.6%
O=C1C=C(c2cccc(CO)c2)C[C@@H](c2ccc(Cl)cc2)C1 | -54.5%
CCN1CCc2c(sc(NC(=O)Cc3ccccc3)c2C(=O)OC)C1.Cl | -51.5%
COC(=O)Nc1ccc(S(=O)(=O)NNC(=O)c2c(O)c3ccccc3n(C)c2=O)cc1 | 25.9%
O=C(CSc1nc2ccccc2c(=O)n1Cc1ccc(F)cc1)NCc1cccs1 | -14%
CCCNS(=O)(=O)c1ccc2c(c1)CCCN2C(C)=O | -4.81%
CCOc1cc(NC(=O)c2ccco2)c(OCC)cc1NC(=O)COc1ccccc1C | 26.4%
O=C(Nc1cccnc1Cl)C1CCCN(c2ncnc3c2nc2n3CCCCC2)C1 (centres unmarked) | -42%
Cc1ccc(CNC(=O)CN2C(=O)NC3(CC(C)CC(C)(C)C3)C2=O)cc1 (centres unmarked) | -3.14%
CC(Sc1nnc(C2CC2)n1C1CC1)C(=O)Nc1cccc(S(=O)(=O)N(C)C)c1 (centres unmarked) | -19.5%
CNC(=O)NC(=O)COC(=O)CCCOc1ccc(OC)cc1 | 20.5%
CCc1nc2c(c(=O)c3ccccc3n2C)c(=O)n1C1CCCCCC1 | -1.73%
CC(Oc1ccccc1)C(=O)N1CCN(c2ccc(N3CCCCCC3)nn2)CC1 (centres unmarked) | -52.7%
CC1CCCC(C)N1CC(O)COCc1ccccc1.Cl (centres unmarked) | 5.08%
O=C(CCC(=O)Nc1ccccc1)NNC(=O)C(c1ccccc1)c1ccccc1 | -0.585%
O=C(Oc1coc(CSc2ncccn2)cc1=O)c1cccc([N+](=O)[O-])c1 | -81.3%
CCOc1cc(N2CCOCC2)c(OCC)cc1NC(=O)CN1C(=O)NC(Cc2ccccc2)C1=O (centres unmarked) | -25.5%
CCOC(=O)c1cn(CC)c2cc(F)c(F)cc2c1=O | 3.48%

Structure (SMILES) | hERG current change (%, negative = inhibition) at 10uM
O=C(c1ccc(-c2ccc([N+](=O)[O-])cc2)o1)N1CCCC(C(F)(F)F)C1 (centres unmarked) | -17%
Cc1ccc(C)c(OCC(O)CN2C(C)CCCC2C)c1.Cl (centres unmarked) | -67.9%
CC(=O)N1CCN(c2ccc(NC(=O)c3cccc(C)c3)cc2)CC1 | 18.5%
Cc1cc(=O)n2nc(N3CCCC(C(=O)NCc4ccc(Cl)cc4)C3)sc2n1 (centres unmarked) | -71.7%
COc1ccc(C(=O)NCCNc2nc3ccc(C)cc3cc2C#N)cc1 | 4.99%
Cc1nn(C)c2ncc(C(N)=O)c(Oc3ccc(Cl)cc3)c12 | 7.24%
O=C(O)COc1nsnc1N1CCOCC1 | 10.4%
c1ccc(Cn2c(NCc3ccco3)nc3ccccc32)cc1 | -51%
CCCOc1ccc(N2CC(C(=O)Nc3ccccc3C(=O)NCc3ccco3)CC2=O)cc1 (centres unmarked) | -71.5%
Cc1ccc(-c2nc3ccc([N+](=O)[O-])cc3[nH]2)cc1 | -3.49%
CC(=O)Nc1ccc(N/C=C/C(=O)c2ccco2)cc1 | 1.94%
CCN1CCN(CCNC(=O)C2CCCN(Cc3nc(-c4cccc(Cl)c4)oc3C)C2)CC1 (centres unmarked) | -6.73%
O=C(NCc1cccnc1)NC1CC(=O)N(c2ccc3c(c2)OCCO3)C1 (centres unmarked) | -0.536%
CCn1c(NCc2ccc(N(C)C)cc2)nc2ccccc21 | -41.2%
CCOC(=O)c1nnn(-c2nonc2-c2ccccc2)c1C | -25.2%
CCOC(=O)c1ccc(NC(=S)N(CCN(C)C)Cc2cccs2)cc1 | -9.16%
O=C(CNCc1cccs1)Nc1cc(S(=O)(=O)N2CCCC2)ccc1Cl | -52%
COc1cccc(CC2(CO)CCCN(Cc3c(C)cc(C)cc3-n3cccn3)C2)c1 (centres unmarked) | -84.4%
Cn1nc(-c2ccc(N3CCCCC3)c(NC(=O)c3ccco3)c2)c2ccccc2c1=O | 9.65%
O=C(CSc1ccc(Cl)cc1)N/N=C/c1ccc([N+](=O)[O-])o1 | -12.5%
CCOC(=O)c1cc2c(=O)n3ccccc3nc2n(CCCOC)c1=NC(=O)c1ccncc1 | -87.3%
CCC(=O)c1ccc(OCC(=O)NCC2COc3ccccc3O2)cc1 (centres unmarked) | -25.5%
COC(=O)c1ccc(N2CCOCC2)c(NC(=O)c2ccco2)c1 | 1.95%
COc1cccc(NC(=O)CN(C)CC(=O)NC(C)c2ccccc2)c1 (centres unmarked) | -8.48%
Cc1cccc(C)c1NC(=O)C1(C)c2cccc[n+]2CC(=O)N1Cc1cccs1.[I-] (centres unmarked) | 6.18%
Cc1cccc(OCC(=O)Nc2ccc3c(c2)nc(CCN2CCN(c4ccccn4)CC2)n3C)c1 | -79.5%
